# beta cell repl: inducers of MIN6 beta-cell proliferation, primary screen, ATP luminescence, uHTS | MIN6 cells proliferation, ATPlite luminescence, 48 h; cells starved in 0.2% serum; 100% = growth in 10% serum | proliferation, % at 10 µM | actives 0.29% (n = 330,000);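 active = compounds whose signal lies at least 3.5 SD above the mean of all wells on their plate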;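 note: 0% = DMSO-treated cells in low-serum medium and 100% = 10% serum control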
# p-CIP stab down: p/CIP-EGFP fusion destabilizers, primary screen, fluorescence, F442A cells; Q05BA5; 16 h; decrease of EGFP signal, % at 10 µM; actives 0.01% (n = 290,000);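 active = EGFP signal decrease of at least 30% at 10 µM or well 3 SD below plate mean, unless failing retest; inactive = the rest, including hits failing retest or dose response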
# Target sequence (Q05BA5 1-1403): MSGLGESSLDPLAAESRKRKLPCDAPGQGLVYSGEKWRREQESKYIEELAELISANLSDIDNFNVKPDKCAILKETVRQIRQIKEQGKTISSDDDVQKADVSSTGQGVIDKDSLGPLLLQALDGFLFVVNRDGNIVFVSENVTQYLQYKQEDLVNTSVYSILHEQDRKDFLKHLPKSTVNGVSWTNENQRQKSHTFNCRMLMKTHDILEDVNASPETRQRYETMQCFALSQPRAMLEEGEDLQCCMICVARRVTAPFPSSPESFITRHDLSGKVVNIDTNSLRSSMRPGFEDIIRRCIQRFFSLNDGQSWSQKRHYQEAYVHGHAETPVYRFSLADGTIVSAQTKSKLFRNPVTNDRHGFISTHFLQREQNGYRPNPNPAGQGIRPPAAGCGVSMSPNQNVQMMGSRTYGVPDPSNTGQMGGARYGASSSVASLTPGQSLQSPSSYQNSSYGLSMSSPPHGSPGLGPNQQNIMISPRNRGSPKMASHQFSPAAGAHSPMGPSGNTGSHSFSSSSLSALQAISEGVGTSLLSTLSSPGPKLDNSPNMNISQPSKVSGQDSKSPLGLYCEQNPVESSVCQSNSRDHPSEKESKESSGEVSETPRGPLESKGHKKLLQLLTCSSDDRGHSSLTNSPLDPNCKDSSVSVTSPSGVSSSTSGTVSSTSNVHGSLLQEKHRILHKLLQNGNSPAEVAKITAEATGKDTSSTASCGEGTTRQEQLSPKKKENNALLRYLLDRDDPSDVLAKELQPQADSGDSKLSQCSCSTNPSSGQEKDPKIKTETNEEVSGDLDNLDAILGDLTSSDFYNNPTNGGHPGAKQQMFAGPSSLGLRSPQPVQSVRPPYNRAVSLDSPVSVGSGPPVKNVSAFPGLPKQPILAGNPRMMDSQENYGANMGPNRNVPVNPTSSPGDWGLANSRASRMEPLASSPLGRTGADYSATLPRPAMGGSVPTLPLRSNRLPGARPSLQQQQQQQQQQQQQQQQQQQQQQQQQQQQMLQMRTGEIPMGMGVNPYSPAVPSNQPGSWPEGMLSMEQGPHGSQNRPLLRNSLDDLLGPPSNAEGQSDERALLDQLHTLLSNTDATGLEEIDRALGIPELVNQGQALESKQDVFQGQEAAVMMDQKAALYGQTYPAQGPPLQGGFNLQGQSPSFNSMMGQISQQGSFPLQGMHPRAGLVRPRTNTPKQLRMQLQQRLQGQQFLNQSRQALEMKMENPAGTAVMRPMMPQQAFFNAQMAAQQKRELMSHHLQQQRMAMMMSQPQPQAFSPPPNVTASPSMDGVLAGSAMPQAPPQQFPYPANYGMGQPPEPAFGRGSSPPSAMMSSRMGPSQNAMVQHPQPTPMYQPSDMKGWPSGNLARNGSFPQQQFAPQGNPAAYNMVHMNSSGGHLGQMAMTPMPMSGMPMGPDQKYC
# MPTP block: mitochondrial permeability transition pore inhibitors, primary screen, biochemical, isolated mouse mitochondria, absorbance | actives 1.4% (n = 360,000) | inhibition, % at 10 µM | Ca2+ swelling absorbance, 30 min;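 active = inhibition of 50% or more, scaled per plate between neutral and stimulator controls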;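 note: 0% = DMSO wells given calcium and 100% = 1 mM EGTA wells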
# GRIN3A LBD mod: binders of NR3A ligand-binding domain, primary screen, biophysical, differential scanning fluorimetry, uHTS | Glutamate receptor ionotropic, NMDA 3A (GRIN3A) ligand-binding domain | NR3A LBD differential scanning fluorimetry, Tm shift; 0% = protein alone, 100% = glycine-bound protein | AID 1259313, 2017 | actives 2.5% (n = 340,000) | Tm shift relative to glycine control, % at 25 µM;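 active = melting temperature shift of at least 10% of the positive control shift, at one fixed dose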
# FAS-TE inh: FAS thioesterase domain inhibitors, primary screen, biochemical, fluorescence intensity, uHTS; Fatty acid synthase (Homo sapiens), P49327; recombinant FAS-TE, OMFH fluorogenic substrate, fluorescence endpoint; inhibition, % at 15 µM; actives 0.67% (n = 360,000); AID 602261, 2012;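 active = compounds whose normalised, plate-corrected inhibition of enzyme fluorescence in the single-dose primary screen is 50% or more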;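 note: 0% = DMSO with enzyme and 100% = substrate without enzyme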
# * marks the source's active call; other numbers are inactive results; · = not tested or not shown. Most compounds without a hit are left out; they make up all but 4.1% or so of the library.
SMILES,beta cell repl,p-CIP stab down,MPTP block,GRIN3A LBD mod,FAS-TE inh
CC1CCCC(NC(=O)COC(=O)c2ccccc2Sc2ccccc2C#N)C1C (stereo unspecified),-1,-8,1,16*,-2
Cc1onc(-c2ccccc2)c1C(=O)NCc1ccc2c(c1)OCO2,0,-27,0,-1,0
COC(=O)c1cc(=O)c2c(ccc3oc(=O)ccc32)[nH]1,·,·,-1,·,1
O=C1C(O)CC2c3ccccc3CC3(CCCC3)N12 (stereo unspecified),-3,-9,-2,0,0
CCC1(c2ccc(F)cc2)NC(=O)N(CC(=O)Nc2ccc(-c3nc4ccc(C)cc4s3)cc2)C1=O (stereo unspecified),-6,0,0,11*,-2
COc1ccc(-c2cn3ccccc3n2)cc1,-5,-7,2,26*,-5
CCCCC1C(=O)NN(c2ccccc2)C1=O (stereo unspecified),·,·,0,0,-6
O=C(/C=C/c1ccc(S(=O)(=O)NCc2ccco2)cc1)N1CCN(c2ccccc2)CC1,-1,18,0,16*,2
CC(=O)Nc1ccc(NC(=O)C(NS(=O)(=O)c2cccc3nsnc23)C(C)C)cc1 (stereo unspecified),0,4,-1,10*,-8
CCn1c(SCC(=O)O)nnc1-c1cc2c(C)nn(-c3ccccc3)c2s1,2,4,-2,-1,-7
Nc1ccc(O)c(-c2nc3ccccc3s2)c1,-3,3,0,-3,-5
C=CCN(C(=O)CCC(=O)Nc1cc(C)on1)C(C(=O)NC(C)(C)C)c1cccc(OC)c1OC (stereo unspecified),-2,-1,1,401*,-4
CCc1cc2cccc(C)c2nc1SCC(=O)N1CCN(C(=O)c2ccco2)CC1,-4,5,0,-8,10
Cc1cccc(OCC(=O)N/N=C/c2cn[nH]c2-c2ccc(Cl)c(Cl)c2)c1,-4,8,2,27*,-8
COc1cc(C(=O)NC(C)c2ccc(S(N)(=O)=O)cc2)ccc1OCC(=O)N1CCOCC1 (stereo unspecified),0,7,1,11*,-3
Cc1ccc(/C=N/NC(=O)c2nnn(-c3nonc3N)c2CN(C)c2ccccc2)s1,-1,-2,-2,18*,32
O=C(N[C@H](CO)Cc1ccccc1)[C@H]1O[C@@H](n2ccc(=O)[nH]c2=O)[C@H](O)[C@@H]1O,·,·,-2,·,-5
CC(=O)Nc1ccc2c(c1)C(N1CC3CCC(CC3)C1)c1ccccc1-2 (stereo unspecified),·,·,2,6,27
O=C(COc1ccc(/C=N/NC(=O)c2ccncc2)cc1)Nc1ccccc1,-4,-3,-1,11*,-2
CCOc1ccc(N2C(=O)Nc3ccc(Br)cc3C2(O)C(=O)NCCCN(C)C)cc1 (stereo unspecified),-3,1,0,12*,-4
Cc1ccc(C(=O)O/N=C(\N)c2cccc([N+](=O)[O-])c2)cc1,-6,-4,0,13*,24
CC(C)(C)c1ccc(C(=O)c2c[nH]c(C(=O)NCCCn3ccnc3)c2)cc1,-5,-8,8,1,-17
Cc1cc(N/N=C/c2ccc(O)cc2O)nc(-c2ccccc2O)n1,·,22,4,35*,12
COc1cccc(/C=N/Nc2c(Cl)cncc2Cl)c1O,-3,-3,0,35*,7
COc1cccc(-c2cc3nc(Nc4ccc(OC)c(OC)c4)n(C)c(=O)c3s2)c1,·,·,0,·,15
SMILES,beta cell repl,p-CIP stab down,MPTP block,GRIN3A LBD mod,FAS-TE inh
O=C(c1ccc2c3c(cccc13)CC2)C1CCCN(C(=O)c2ccc[n+]([O-])c2)C1 (stereo unspecified),-1,0,1,0,-11
CC(C)(C)OC(=O)N1CCOCCOCCN(C(=O)OC(C)(C)C)CCOCCOCC1,-1,-2,2,705*,0
CC(C)c1ccc(CN2CCC2(C)C(=O)Nc2cccc(Oc3ccccc3)c2)cc1 (stereo unspecified),·,·,3,·,29
O=C(CSc1c2c(nc3cc(Cl)ccc13)CCCC2)NCCN1CCOCC1,-3,-4,0,-3,-8
CCCCCCNC(=O)O[C@H]1C[C@H](C(=O)OC)[C@H](C(=O)OC)C2CN(S(=O)(=O)c3ccc(C)cc3)C[C@@]21O (stereo partly specified),·,·,0,·,15
O=C(NN1C(=O)/C(=C/c2ccc(O)cc2)SC1=S)c1cccc(O)c1,-4,-251,2,10,-16
COc1ccc2[nH]c(C(=O)O)c(NS(=O)(=O)c3ccc(Cl)s3)c2c1,2,-4,3,-4,-5
O=C(Nc1cccc(Cl)c1)c1ccc2ncsc2c1,4,0,0,34*,0
CC(=O)Nc1ccc(S(=O)(=O)Nc2nc3ccccc3nc2N2CCc3ccccc3C2)cc1,-1,2,1,16*,5
O=S(=O)(c1cccs1)N1CCN(CCOc2ccc(Cl)cc2)CC1,-5,·,-3,-2,47
c1ccc(Cn2c(-c3ccccc3)nc3nc4ccccc4nc32)cc1,-2,9,0,18*,21
COc1ccc(-c2c(C#Cc3ccsc3)c3cc(-c4ccc5cc[nH]c5c4)ccc3n2C)cc1,-1,·,0,12*,17
Cc1c(C(=O)Nc2ccc3c(c2)OCO3)sc2nc(-c3ccccc3)cn12,-1,-8,9,27*,2
COc1ccc(NC(=O)/C=C/c2cccc(Br)c2)cn1,1,-13,-2,33*,4
Cc1cccc(NC(=O)C2CCCN(S(=O)(=O)c3ccc4[nH]c(=O)ccc4c3)C2)n1 (stereo unspecified),-4,5,-1,-3,0
COc1ccc(-c2cnnn2-c2ccc(NC(=O)c3ccco3)cc2)cc1OC,0,-7,-3,-1,-4
CC(C)CC(=NNC(=O)c1ccncc1)c1cc(Cl)ccc1O,·,·,8,-6,17
Cc1oc(-c2ccccc2)cc1C(=O)Nc1ccc2ccccc2c1,-1,0,0,15*,6
COCCc1ccc(OC2(C)CCN(Cc3ccc(OC)c4ccccc34)C2)cc1 (stereo unspecified),·,·,4,·,14
Cc1ccc(C2CC(=O)Oc3cc(C)c(Br)c(C)c32)cc1 (stereo unspecified),·,·,-2,18*,24
COc1ccc(N(C(=O)c2ccco2)C(C(=O)NC2CCCC2)c2cccs2)cc1OC (stereo unspecified),-2,-7,-2,1,0

# High-throughput results as filed in PubChem.
